Results as given in PubChem BioAssay (NCATS).
Results filed as inconclusive are left out. A call without a number means that no potency is given here. The source made the active and inactive calls. Calls follow the shape of the dose curve; as a rule, active = well fitted inhibition curve with a large enough effect; inconclusive = small, poorly fitted or top-dose-only effect; inactive = flat fitted curve, though single readings scatter.

Assays:
Experiment in all cases: qHTS profiling for inhibitors of Plasmodium falciparum proliferation (AID 504749); also: nearly all actives have a fitted effect of over 60% in size
Conditions in all cases: P. falciparum in erythrocytes, SYBR Green DNA, 72 h; series mostly up to 28.7 µM
[1] = system: CP260
Summary of the method: (§1)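 Each compound contacts P. falciparum-infected red blood cells for 72 h at 37 C; lysis buffer (Tris, EDTA, saponin, Triton X, SYBR Green I) is added and fluorescence measured next morning; values normalized to controls.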

[2] = system: CP262
Summary of the method: as §1

[3] = system: CP268
Summary of the method: as §1

[4] = system: CP269
Summary of the method: as §1

[5] = system: CP286
Summary of the method: as §1

[6] = system: CP291
Summary of the method: as §1

[7] = system: CP252
Summary of the method: as §1

[8] = system: CP256
Summary of the method: as §1

[9] = system: CP265
Summary of the method: as §1

[10] = system: CP266
Summary of the method: as §1
Potency is read from the fitted curve at half-maximal effect.

In the case of `N#Cc1nn(-c2c(Cl)cc(C(F)(F)F)cc2Cl)c(N)c1S(=O)C(F)(F)F` (centres undefined), the Potency [1] was 8.91 µM (active), the Potency [2] was 10.7 µM (active) and the Potency [3] was 6.01 µM (active). For the same compound, the Potency [4] was 15.1 µM (active), the Potency [5] was 5.01 µM (active) and the Potency [6] was 6.75 µM (active).

With `CNC(=O)Oc1cccc2ccccc12` the Potency [7] was “inactive”, the Potency [8] was “inactive” and the Potency [1] was “inactive”. The Potency [2] was “inactive”, the Potency [9] was “inactive” and the Potency [10] was “inactive”. For the same compound, the Potency [3] was “inactive”, the Potency [4] was “inactive” and the Potency [5] was “inactive”. For the same compound, the Potency [6] was “inactive”.

With `O=C1NCN(c2ccccc2)C12CCN(CCCOc1ccc(F)cc1)CC2` the Potency [7] was “inactive”, the Potency [8] was “inactive” and the Potency [2] was “inactive”. The Potency [5] was 12.6 µM (active).

In the case of `c1cc2c(c(N3CCNCC3)c1)OCCO2`, the Potency [7] was “inactive”, the Potency [8] was “inactive” and the Potency [1] was “inactive”. For the same compound, the Potency [2] was “inactive”, the Potency [9] was “inactive” and the Potency [3] was “inactive”. For the same compound, the Potency [4] was “inactive”, the Potency [5] was “inactive” and the Potency [6] was “inactive”.

With `Clc1ccc(CO/N=C(\Cn2ccnc2)c2ccc(Cl)cc2Cl)c(Cl)c1` the Potency [7] was 6.31 µM (active), the Potency [1] was 7.08 µM (active) and the Potency [2] was 15.1 µM (active). For the same compound, the Potency [9] was 4.47 µM (active), the Potency [4] was 13.5 µM (active) and the Potency [5] was 5.62 µM (active). The Potency [6] was 12 µM (active).

For `CC(C)NCC(O)c1ccc(N)c(C#N)c1` (centres undefined), the Potency [7] was “inactive”, the Potency [8] was “inactive” and the Potency [1] was “inactive”. For the same compound, the Potency [2] was “inactive”, the Potency [9] was “inactive” and the Potency [10] was “inactive”. For the same compound, the Potency [3] was “inactive”, the Potency [4] was “inactive” and the Potency [5] was “inactive”. For the same compound, the Potency [6] was “inactive”.

For `CCCCCCCCC(=O)NCc1ccc(O)c(OC)c1`, the Potency [7] was “inactive”, the Potency [8] was “inactive” and the Potency [1] was “inactive”. For the same compound, the Potency [2] was “inactive”, the Potency [9] was “inactive” and the Potency [3] was “inactive”. For the same compound, the Potency [4] was “inactive”, the Potency [5] was “inactive” and the Potency [6] was “inactive”.

With `CC(C)(O)C(Cl)(Cl)Cl` the Potency [8] was 10 µM (active), the Potency [1] was 3.55 µM (active) and the Potency [2] was “inactive”. The Potency [9] was 2.51 µM (active), the Potency [3] was 6.01 µM (active) and the Potency [4] was 4.26 µM (active). The Potency [5] was 5.62 µM (active) and the Potency [6] was 15.1 µM (active).

`Nc1ccc(N)cc1` was tested, and the Potency [1] was “inactive”, the Potency [10] was “inactive” and the Potency [5] was “inactive”.

In the case of `CN1C[C@@H](NS(=O)(=O)N(C)C)C[C@@H]2c3cccc4c3c(cn4C)C[C@H]21`, the Potency [7] was “inactive”, the Potency [2] was “inactive” and the Potency [9] was “inactive”. For the same compound, the Potency [3] was “inactive” and the Potency [6] was “inactive”.

With `C[C@]12C=CC(=O)C=C1CC[C@@H]1[C@@H]2CC[C@@]2(C)[C@H]1CC[C@]2(C)O` the Potency [7] was “inactive”, the Potency [8] was “inactive” and the Potency [1] was “inactive”. The Potency [2] was “inactive”, the Potency [9] was “inactive” and the Potency [5] was “inactive”.

In the case of `CC(C)(C)OC(=O)c1ncn2c1[C@@H]1CCCN1C(=O)c1c(Br)cccc1-2`, the Potency [7] was “inactive”, the Potency [8] was “inactive” and the Potency [1] was “inactive”. For the same compound, the Potency [2] was “inactive”, the Potency [9] was “inactive” and the Potency [10] was “inactive”. The Potency [3] was “inactive”, the Potency [4] was “inactive” and the Potency [5] was “inactive”. The Potency [6] was “inactive”.

With `C=CCOC(Cn1ccnc1)c1ccc(Cl)cc1Cl` (centres undefined) the Potency [8] was “inactive”, the Potency [1] was 10 µM (active) and the Potency [2] was “inactive”. The Potency [3] was 15.1 µM (active), the Potency [4] was 15.1 µM (active) and the Potency [5] was 11.2 µM (active). The Potency [6] was 12 µM (active).

`CN1CCc2cc(Cl)c(O)cc2[C@H]2c3ccccc3CC[C@@H]21` was tested, and the Potency [2] was “inactive” and the Potency [5] was 11.2 µM (active).

With `COCC(=O)N(c1c(C)cccc1C)C(C)C(=O)OC` (centres undefined) the Potency [8] was “inactive”, the Potency [1] was “inactive” and the Potency [2] was “inactive”. For the same compound, the Potency [10] was “inactive”, the Potency [3] was “inactive” and the Potency [4] was “inactive”. For the same compound, the Potency [5] was “inactive” and the Potency [6] was “inactive”.

In the case of `COc1ccc(CN2CCNCC2)c(OC)c1OC`, the Potency [7] was “inactive”, the Potency [8] was “inactive” and the Potency [1] was “inactive”. The Potency [2] was “inactive”, the Potency [9] was “inactive” and the Potency [5] was “inactive”. For the same compound, the Potency [6] was 5.1 µM (active).

With `O=C(NC(=O)c1c(F)cccc1F)Nc1cc(Cl)c(OC(F)(F)C(F)C(F)(F)F)cc1Cl` (centres undefined) the Potency [8] was 8.91 µM (active), the Potency [1] was 10 µM (active) and the Potency [2] was “inactive”. The Potency [9] was 7.94 µM (active), the Potency [10] was “inactive” and the Potency [3] was “inactive”. The Potency [4] was “inactive” and the Potency [6] was “inactive”.
